The values that follow come from PubChem BioAssay (EPA / NIEHS).

For the assay, the target named is Estrogen receptor beta (Homo sapiens) (UniProt Q92731). Nature of the assay: OT_ER_ERbERb_1440: Odyssey Thera (OT) 24-hour HEK293T Protein-Complementation Assay for Estrogen Receptor-beta/-beta Homodimer (AID 2283380).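 Further: fluorescence gain from ER beta LBD homodimer complementation read by laser scanning cytometry; scored as signal increase over DMSO baseline for both agonists and antagonists.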 In a few lines:
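HEK293T cells stably expressing human ER-beta LBD (aa 310-547) PCA homodimer pair, dosed 24 h; formaldehyde-fixed, Draq5-stained. Readout: increase in nuclear (agonist) or nuclear plus cytoplasmic (antagonist) fluorescence intensity versus DMSO, gain-of-signal fitting.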

Active and inactive are the calls of the source. How the source made its calls: active means hit-call score of the fitted dose curve at least 0.9, where 1 is the maximum; inconclusive means response in the unintended direction; inactive means score below 0.9.

Estrogen receptor beta (Homo sapiens), sequence (Q92731 whole entry, looked up, the tested form may be a part): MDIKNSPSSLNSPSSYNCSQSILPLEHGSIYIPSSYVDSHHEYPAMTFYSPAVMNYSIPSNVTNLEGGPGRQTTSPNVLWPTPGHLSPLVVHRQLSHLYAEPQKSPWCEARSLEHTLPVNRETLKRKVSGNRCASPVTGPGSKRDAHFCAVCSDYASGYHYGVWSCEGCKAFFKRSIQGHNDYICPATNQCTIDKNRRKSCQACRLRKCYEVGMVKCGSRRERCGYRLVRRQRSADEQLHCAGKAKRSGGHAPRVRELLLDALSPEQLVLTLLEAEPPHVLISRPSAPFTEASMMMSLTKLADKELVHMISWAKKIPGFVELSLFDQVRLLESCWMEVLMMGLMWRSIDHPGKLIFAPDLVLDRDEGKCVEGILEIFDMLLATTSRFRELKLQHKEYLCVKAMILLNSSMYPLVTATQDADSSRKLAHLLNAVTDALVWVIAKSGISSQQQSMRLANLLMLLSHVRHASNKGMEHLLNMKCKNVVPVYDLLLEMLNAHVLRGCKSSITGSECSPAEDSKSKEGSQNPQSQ

Consider `CC(=Cc1ccccc1)[N+](=O)[O-]`, for which the outcome was inactive. As for `CCC[CH2][Sn]([CH2]CCC)([CH2]CCC)[CH2]CCC`, the compound was classed as inactive. With `CC1(C)[C@H](C(=O)O[C@H](C#N)c2cccc(Oc3ccccc3)c2)[C@@H]1/C=C(\Cl)C(F)(F)F` the entry was “inactive”; with `C=CC(Cl)CCl` (centres undefined), “inactive”.
